Measurements as given in PubChem BioAssay (Tox21).
Where “and” joins values, the source holds several entries; their conditions need not be identical. Identical values can stand only once. Records with an inconclusive call do not appear. A structure can be active in one record and inactive in another. Calls of active or inactive are those of the source. Unless noted, calls follow the shape of the dose curve; as a rule, active = well fitted curve in the direction sought with a large enough effect in the repeat runs; inconclusive = weak or mixed curves; inactive = no such curve, though single readings can be large; an effect the other way counts as inactive or inconclusive.

Assays:
[1] = qHTS assay to identify small molecule antagonists of the progesterone receptor (PR) signaling pathway - cell viability counter screen (AID 1346798); also: nearly all actives have a fitted effect of over 50% in size; also: potency is read from the fitted curve at half-maximal effect
Procedure, shortened: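 Viability was determined by ATP-based luminescence (CellTiter-Glo) in PR-UAS-bla HEK293T cells cultured in 2% charcoal-stripped serum and incubated 16 hr with compounds under R5020 stimulation.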

[2] = qHTS assay to identify small molecule agonists of the progesterone receptor (PR) signaling pathway - cell viability counter screen (AID 1346799; calls by dose curve; also: nearly all actives have a fitted effect of over 45% in size; also: potency is read from the fitted curve at half-maximal effect)
Procedure, shortened: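 Viability was scored by ATP luminescence (CellTiter-Glo, 30 min, room temperature) in the same wells used for the reporter readout, after 16 hr compound exposure of PR-UAS-bla HEK293T cells.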

[3] = qHTS assay to identify small molecule antagonists of the TGF-beta/Smad signaling pathway - cell viability counter screen (AID 1346824); also: nearly all actives have a fitted effect of over 50% in size; also: potency is read from the fitted curve at half-maximal effect
Procedure, shortened: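 SBE-bla HEK 293T cells, incubated overnight, then compound plus 0.25 ng/mL TGF-beta1 (stock added) for 5 hr at 37 C. Viability was read in the same wells by CellTiter-Glo luminescence after 30 min at room temperature.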

[4] = qHTS assay to identify small molecule agonists of the TGF-beta/Smad signaling pathway - cell viability counter screen (AID 1346829); also: nearly all actives have a fitted effect of over 45% in size; also: potency is read from the fitted curve at half-maximal effect
Procedure, shortened: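 CellTiter-Glo luminescence readout; SBE-bla HEK 293T cells, overnight plating, compound 5 hr at 37 C/5% CO2, then bla substrate 2 hr RT, then CellTiter-Glo 30 min RT.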

[5] = qHTS assay to identify small molecule agonists of the TGF-beta/Smad signaling pathway (AID 1346859; active = well fitted activation curve with a large enough effect in the signal ratio in the repeat runs, not every such curve was filed as active; the % refers to the signal ratio; also: series mostly up to about 77 µM; % is scaled to controls: 0 for no effect and ±100 for the full control effect)
Procedure, shortened: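 Dual-wavelength fluorescence (460/530 nm emission) quantified beta-lactamase expression under the Smad binding element in HEK 293T cells following 5 hr compound treatment at 37 C.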

[6] = Caspase-3/7 induction in HepG2 cells by small molecules, qHTS assay (AID 1346978); also: nearly all actives have a fitted effect of over 15% in size; also: potency is read from the fitted curve at half-maximal effect
Procedure, shortened: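 Wild-type HepG2 cells, 2,000/well, settled 5 hr at 37 C and 5% CO2, then compound-treated for 17 hr; caspase-3/7 activity read by luminescent Caspase-Glo 3/7 after 30 min at room temperature.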

[7] = Caspase-3/7 induction in CHO-K1 cells by small molecules, qHTS assay (AID 1346980); also: nearly all actives have a fitted effect of over 15% in size; also: potency is read from the fitted curve at half-maximal effect; as to caspase-3/7 activation: % is scaled to controls: 0 for no effect and ±100 for the full control effect
Procedure, shortened: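 Wild-type CHO-K1 cells exposed to compounds for 17hr at 37 C, 5% CO2. Caspase-3/7 activity then measured by Caspase-Glo 3/7 luminescence after 30min at room temperature.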

[8] = Caspase-3/7 induction in HepG2 cells by small molecules, qHTS cell viability counter screen (AID 1346981); also: nearly all actives have a fitted effect of over 30% in size; also: potency is read from the fitted curve at half-maximal effect
Procedure, shortened: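 Wild-type HepG2 cells, 2,000/well, settled 5 hr at 37 C, 5% CO2 before compound addition. Viability read by CellTiter-Fluor fluorescence, reagent added after 16 hr compound exposure, then 1 hr at 37C, in the same wells as the caspase read.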

[9] = target: Nuclear receptor subfamily 1 group I member 2 (Homo sapiens) (UniProt O75469); test: Human pregnane X receptor (PXR) small molecule agonists, qHTS assay (AID 1346982); also: nearly all actives have a fitted effect of over 35% in size; also: potency is read from the fitted curve at half-maximal effect
Procedure, shortened: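 PXR-Luc HepG2 reporter cells (CYP3A4-driven luciferase) in 5% charcoal-stripped FBS medium, plated 5 h before compound addition, then treated 24 h at 37C. Luciferase read by ONE-Glo luminescence after 30 min at room temperature.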

[10] = target: Cytochrome P450 2D6 (Homo sapiens) (UniProt P10635); test: Cytochrome P450 Family 2 Subfamily D Member 6 (CYP2D6) small molecule antagonists: luciferase reporter qHTS assay (AID 1671196); also: nearly all actives have a fitted effect of over 50% in size; also: potency is read from the fitted curve at half-maximal effect
Procedure, shortened: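 Cell-free P450-Glo system: CYP2D6 with proluciferin substrate was pre-incubated with compound for 10 min, then reacted with NADPH regeneration for 1 h at room temperature. Luciferin product was detected after 20 min, and data were reported as relative luminescence units.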

[11] = target: Cytochrome P450 2C19 (Homo sapiens) (UniProt P33261); test: Cytochrome P450 Family 2 Subfamily C Member 19 (CYP2C19) small molecule antagonists: luciferase reporter qHTS assay (AID 1671197); also: nearly all actives have a fitted effect of over 65% in size; also: potency is read from the fitted curve at half-maximal effect
Procedure, shortened: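 Enzyme-substrate mix with proluciferin substrate (P450-Glo CYP2C19 system) preincubated with compounds 10 min at room temperature; NADPH regeneration solution added, 37C for 1 h; detection reagent stops reaction, luminescence read after 20 min. Ketoconazole positive control.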

[12] = Human pregnane X receptor (PXR) small molecule agonists, qHTS cell viability counter screen (AID 1346977); also: nearly all actives have a fitted effect of over 50% in size; also: potency is read from the fitted curve at half-maximal effect
Procedure, shortened: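 HepG2 cells stably carrying the PXR-Luc reporter are cultured with 5% charcoal-stripped FBS and treated with compounds for 24hr. CellTiter-Fluor is added at 23hr and fluorescence is read after 1hr.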

[13] = Caspase-3/7 induction in CHO-K1 cells by small molecules, qHTS cell viability counter screen (AID 1346979); also: nearly all actives have a fitted effect of over 35% in size; also: potency is read from the fitted curve at half-maximal effect
Procedure, shortened: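 Seeding: 1,500 CHO-K1 cells/well. Rest: 5hr, 37C. Treatment: compounds in DMSO, 16hr. Read: CellTiter-Fluor, 1hr, fluorescence.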

[14] = target: Progesterone receptor (Homo sapiens) (UniProt P06401); test: qHTS assay to identify small molecule antagonists of the progesterone receptor (PR) signaling pathway (AID 1346795; active = well fitted inhibition curve with a large enough effect in the signal ratio in the repeat runs, not every such curve was filed as active; the % refers to the signal ratio; also: potency is read from the fitted curve at half-maximal effect)
Procedure, shortened: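 After 6 hr plating at 37C in 2% stripped-serum medium, PR-UAS-bla HEK293T cells got compounds, then 1 nM R5020. Sixteen hours later, LiveBLAzer substrate was applied for 2 hr at room temperature and fluorescence was recorded.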

[15] = target: Thyrotropin-releasing hormone receptor (Homo sapiens) (UniProt P34981); test: qHTS assay to identify small molecule antagonists of the thyrotropin-releasing hormone receptor (TRHR) signaling pathway (AID 1346877; active = well fitted inhibition curve with a large enough effect in the repeat runs, not every such curve was filed as active; also: series mostly up to about 51 µM; % is scaled to controls: 0 for no effect and ±100 for the full control effect)
Procedure, shortened: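 TRHR-expressing HEK293 cells loaded with calcium dye for 2 h at 37 C; compounds pre-incubated 5 min at room temperature before TRH challenge at 1 nM final. Intracellular calcium fluorescence read kinetically for 3 min; 15 concentrations in triplicate.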

[16] = target: Thyrotropin-releasing hormone receptor (Homo sapiens) (UniProt P34981); test: qHTS assay to identify small molecule agonists of the thyrotropin-releasing hormone receptor (TRHR) signaling pathway (AID 1346891; calls by dose curve; also: series mostly up to about 58 µM; % is scaled to controls: 0 for no effect and ±100 for the full control effect)
Procedure, shortened: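 Kinetic fluorescence (3 min, 1 s intervals) reported intracellular calcium after compound transfer onto TRHR-Hek293 cells pre-loaded with dye for 2 h at 37 °C.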

[17] = target: Nuclear receptor subfamily 1 group I member 2 (Rattus norvegicus) (UniProt Q9R1A7); test: Rat pregnane X receptor (rPXR) activation by small molecules, qHTS assay (AID 1346983); conditions: rPXR luciferase reporter cells, One-Glo luminescence, 24 h; max activation: stronger effect = higher value; also: % is scaled to controls: 0 for no effect and ±100 for the full control effect; nearly all actives have a fitted effect of over 20% in size
Procedure, shortened: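 Cell-based rPXR activation assay: rPXR cells, 2,000 per well, rested 5hr at 37 C, then exposed to compounds in DMSO for 24 hr at 37 C. Luciferase activity read by One-Glo luminescence after 30 min at room temperature.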

[18] = target: Nuclear receptor subfamily 1 group I member 2 (Homo sapiens) (UniProt O75469); test: CYP3A4 induction through human pregnane X receptor (PXR) by small molecules, qHTS assay (AID 1346984); also: nearly all actives have a fitted effect of over 40% in size; also: potency is read from the fitted curve at half-maximal effect
Procedure, shortened: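 DPX-2 HepG2 cells carrying a PXR response element and CYP3A4-promoter luciferase construct, treated with compounds 24 hr at 37C. Then P450-Glo CYP3A4 Luciferin-IPA substrate (3uM final) for 3 hr at 37C, One-Glo added, luminescence read.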

[19] = target: Nuclear receptor subfamily 1 group I member 2 (Homo sapiens) (UniProt O75469); test: Human pregnane X receptor (PXR) activation by small molecules, qHTS assay (AID 1346985); also: nearly all actives have a fitted effect of over 40% in size; also: potency is read from the fitted curve at half-maximal effect
Procedure, shortened: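 DPX-2 cells (HepG2 co-transfected with a PXR response element and a CYP3A4-promoter luciferase construct) were seeded at 2,000 per well, rested 5 hr at 37C, then exposed to DMSO-dissolved compounds for 24 hr. Activation was read as luciferase luminescence.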

Sequence of Nuclear receptor subfamily 1 group I member 2 (Homo sapiens) (O75469 whole entry, looked up): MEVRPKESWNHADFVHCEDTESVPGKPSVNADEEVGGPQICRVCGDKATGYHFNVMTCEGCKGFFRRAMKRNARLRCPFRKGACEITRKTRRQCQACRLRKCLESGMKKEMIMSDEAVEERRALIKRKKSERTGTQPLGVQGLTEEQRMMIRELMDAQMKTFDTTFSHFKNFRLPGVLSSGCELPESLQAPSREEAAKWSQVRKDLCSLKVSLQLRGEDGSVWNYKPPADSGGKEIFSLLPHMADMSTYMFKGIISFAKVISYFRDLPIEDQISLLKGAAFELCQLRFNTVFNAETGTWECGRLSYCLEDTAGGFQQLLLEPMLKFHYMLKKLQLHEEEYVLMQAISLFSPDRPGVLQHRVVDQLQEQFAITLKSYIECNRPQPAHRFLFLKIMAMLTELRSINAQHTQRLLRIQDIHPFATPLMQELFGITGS
Sequence of Progesterone receptor (Homo sapiens) (P06401 whole entry, looked up): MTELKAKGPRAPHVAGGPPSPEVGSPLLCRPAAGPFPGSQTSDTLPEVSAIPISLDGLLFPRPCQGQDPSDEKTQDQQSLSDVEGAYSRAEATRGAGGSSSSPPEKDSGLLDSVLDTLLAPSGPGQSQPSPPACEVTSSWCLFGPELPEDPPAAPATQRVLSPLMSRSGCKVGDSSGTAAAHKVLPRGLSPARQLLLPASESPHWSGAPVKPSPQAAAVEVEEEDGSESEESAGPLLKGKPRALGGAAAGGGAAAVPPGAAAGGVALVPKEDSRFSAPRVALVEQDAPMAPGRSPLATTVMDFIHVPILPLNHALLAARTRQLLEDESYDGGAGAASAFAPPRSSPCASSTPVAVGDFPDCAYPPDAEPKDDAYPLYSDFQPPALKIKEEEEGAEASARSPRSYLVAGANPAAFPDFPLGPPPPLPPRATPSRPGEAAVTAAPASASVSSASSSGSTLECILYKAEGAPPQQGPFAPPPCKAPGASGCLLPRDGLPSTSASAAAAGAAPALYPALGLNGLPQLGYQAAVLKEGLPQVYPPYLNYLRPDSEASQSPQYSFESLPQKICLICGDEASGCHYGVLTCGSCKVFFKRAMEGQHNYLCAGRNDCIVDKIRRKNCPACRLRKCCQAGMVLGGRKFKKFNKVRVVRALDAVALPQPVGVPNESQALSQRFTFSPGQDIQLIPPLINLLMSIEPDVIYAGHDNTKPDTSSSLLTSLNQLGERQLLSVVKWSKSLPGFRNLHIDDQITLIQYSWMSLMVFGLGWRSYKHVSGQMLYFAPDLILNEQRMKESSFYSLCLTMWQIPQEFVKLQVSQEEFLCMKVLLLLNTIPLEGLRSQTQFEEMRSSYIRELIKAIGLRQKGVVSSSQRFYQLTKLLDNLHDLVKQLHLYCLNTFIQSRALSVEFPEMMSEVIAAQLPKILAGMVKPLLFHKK
Sequence of Thyrotropin-releasing hormone receptor (Homo sapiens) (P34981 whole entry, looked up): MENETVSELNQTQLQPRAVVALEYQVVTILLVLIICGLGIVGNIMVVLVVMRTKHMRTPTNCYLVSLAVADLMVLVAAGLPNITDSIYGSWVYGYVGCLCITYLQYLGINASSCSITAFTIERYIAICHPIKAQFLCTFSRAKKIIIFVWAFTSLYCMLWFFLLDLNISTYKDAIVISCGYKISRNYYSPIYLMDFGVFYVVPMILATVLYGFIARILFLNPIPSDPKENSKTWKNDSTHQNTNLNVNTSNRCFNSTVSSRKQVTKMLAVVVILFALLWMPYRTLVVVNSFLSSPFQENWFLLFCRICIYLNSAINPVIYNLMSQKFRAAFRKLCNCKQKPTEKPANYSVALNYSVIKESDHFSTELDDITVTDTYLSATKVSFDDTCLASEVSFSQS
Sequence of Cytochrome P450 2D6 (Homo sapiens) (P10635 whole entry, looked up): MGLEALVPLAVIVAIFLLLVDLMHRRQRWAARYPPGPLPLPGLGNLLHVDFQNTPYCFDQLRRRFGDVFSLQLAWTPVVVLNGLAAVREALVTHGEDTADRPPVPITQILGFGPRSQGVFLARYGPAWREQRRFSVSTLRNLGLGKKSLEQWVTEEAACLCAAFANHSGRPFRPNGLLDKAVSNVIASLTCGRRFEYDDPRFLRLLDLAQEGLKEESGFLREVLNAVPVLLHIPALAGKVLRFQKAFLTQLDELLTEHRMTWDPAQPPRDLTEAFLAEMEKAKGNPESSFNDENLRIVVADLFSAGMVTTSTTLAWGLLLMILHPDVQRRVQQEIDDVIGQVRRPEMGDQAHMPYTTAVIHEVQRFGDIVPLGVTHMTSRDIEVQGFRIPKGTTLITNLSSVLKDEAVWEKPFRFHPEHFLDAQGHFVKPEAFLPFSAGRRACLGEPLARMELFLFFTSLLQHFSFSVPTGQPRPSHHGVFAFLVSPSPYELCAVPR
Sequence of Nuclear receptor subfamily 1 group I member 2 (Rattus norvegicus) (Q9R1A7 whole entry, looked up): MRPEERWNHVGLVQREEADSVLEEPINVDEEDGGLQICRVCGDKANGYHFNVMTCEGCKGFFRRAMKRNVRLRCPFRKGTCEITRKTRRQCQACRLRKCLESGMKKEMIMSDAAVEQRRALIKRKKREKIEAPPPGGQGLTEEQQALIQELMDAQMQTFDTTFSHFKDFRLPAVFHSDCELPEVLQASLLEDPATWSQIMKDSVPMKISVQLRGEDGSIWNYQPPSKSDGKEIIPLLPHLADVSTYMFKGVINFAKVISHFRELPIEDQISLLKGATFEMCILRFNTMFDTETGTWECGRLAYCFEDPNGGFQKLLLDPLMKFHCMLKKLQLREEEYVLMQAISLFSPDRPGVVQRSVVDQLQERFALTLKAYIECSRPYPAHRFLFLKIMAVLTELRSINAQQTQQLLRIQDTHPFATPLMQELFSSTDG
Sequence of Cytochrome P450 2C19 (Homo sapiens) (P33261 whole entry, looked up): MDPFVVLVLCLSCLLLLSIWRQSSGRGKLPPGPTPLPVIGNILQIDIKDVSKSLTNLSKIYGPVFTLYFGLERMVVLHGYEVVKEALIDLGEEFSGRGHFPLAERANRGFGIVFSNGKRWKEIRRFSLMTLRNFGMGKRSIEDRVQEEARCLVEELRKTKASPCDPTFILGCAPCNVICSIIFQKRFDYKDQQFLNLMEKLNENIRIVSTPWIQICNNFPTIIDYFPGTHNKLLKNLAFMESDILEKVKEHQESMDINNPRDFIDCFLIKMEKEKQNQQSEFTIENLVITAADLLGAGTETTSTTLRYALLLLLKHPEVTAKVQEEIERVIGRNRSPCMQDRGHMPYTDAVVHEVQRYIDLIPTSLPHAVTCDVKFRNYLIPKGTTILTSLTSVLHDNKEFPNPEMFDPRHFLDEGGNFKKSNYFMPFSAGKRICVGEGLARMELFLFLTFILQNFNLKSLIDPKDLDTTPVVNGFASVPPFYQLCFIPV

CCCCCCCCOC(=O)c1ccc(O)cc1
active: Potency [6] 27.3 µM | Potency [10] 56.2 µM and 39.9 µM | Potency [11] 22.4 µM and 10 µM
30.5 µM (active) and inactive: Potency [9]
inactive: Potency [1] | Potency [2] | Potency [3] | Potency [4] | Potency [5] | Potency [7] | Potency [8]

O=c1[nH]sc2ccccc12
active: Potency [1] 27.3 µM | Potency [2] 30.6 µM | Potency [12] 27.3 µM | Potency [13] 19.3 µM | Potency [9] 8.63 µM
inactive: Potency [3] | Potency [4] | Potency [5] | Potency [6] | Potency [7] | Potency [10] | Potency [11]

Fc1ccc(C(c2ccc(F)cc2)N2CCN(C/C=C/c3ccccc3)CC2)cc1
inactive: Potency [5] | Potency [6] | Potency [7] | Potency [11]
active: Potency [14] 23.7 µM | Potency [12] 29.8 µM

N=C1N=C(N)c2ccccc21
inactive: Potency [1] | Potency [2] | Potency [3] | Potency [4] | Potency [5] | Potency [15] | Potency [16] | Potency [11]
active: Potency [6] 54.5 µM | Potency [13] 61.1 µM | Potency [8] 27.3 µM | Potency [9] 24.3 µM | Potency [10] 56.4 µM

O=C(Nc1ccc(Oc2ccc(Cl)cc2)c(Cl)c1)c1cc(I)cc(I)c1O
active: Potency [14] 23.7 µM | Potency [9] 26.6 µM | Potency [18] 22.4 µM | Potency [19] 22.4 µM
inactive: Potency [3] | Potency [4] | Potency [5] | Potency [15] | Potency [6] | Potency [13] | Potency [7] | max activation [17] -12.9% | Potency [10] | Potency [11]

CCCCCCCCCOC(=O)c1ccc(O)cc1
active: Potency [14] 24 µM | Potency [6] 53.7 µM | Potency [13] 53.7 µM | Potency [8] 60.3 µM | Potency [11] 1.97 µM
inactive: Potency [5] | Potency [7] | Potency [9]

CC[C@@]1(O)C(=O)OCc2c1cc1n(c2=O)Cc2c-1nc1ccccc1c2/C=N/OC(C)(C)C
active: Potency [12] 0.237 µM | Potency [6] 0.335 µM | Potency [7] 11.9 µM
inactive: Potency [1] | Potency [2] | Potency [3] | Potency [4] | Potency [15] | Potency [16] | Potency [9] | Potency [10] | Potency [11]

Oc1ccc2cc(SSc3ccc4cc(O)ccc4c3)ccc2c1
active: Potency [14] 30.7 µM and 48.6 µM | Potency [9] 17.2 µM and 15.4 µM | Potency [11] 35.6 µM
inactive: Potency [1] | Potency [3] | Potency [4] | Potency [5] | Potency [15] | Potency [16] | Potency [12] | Potency [6] | Potency [7]

Nc1ccc(N)c2ccccc12
inactive: Potency [2] | Potency [15] | Potency [16] | Potency [7]
active: Potency [14] 54.4 µM | Potency [12] 24.3 µM | Potency [13] 30.6 µM | Potency [9] 8.63 µM | Potency [10] 3.99 µM | Potency [11] 3.17 µM

CCN1/C(=C/C=C/c2sc3ccccc3[n+]2CC)Sc2ccccc21
inactive: activity, negative = inhibition [15] -4.16% [at 10.5 µM] | activation [16] -0.259% [at 11.8 µM] | caspase activation [6] -8.48% [at 19 µM] | caspase-3/7 activation [7] 0.607% [at 19 µM] | activation [9] 29.7% [at 19 µM] | max activation [17] -26.5% | Potency [18] | Potency [19]
active: Potency [14] 11.6 µM | Potency [4] 4.65 µM | Potency [12] 5.17 µM | Potency [13] 1.46 µM | Potency [8] 10.3 µM | Potency [10] 12 µM | Potency [11] 19 µM

Cc1[nH]cnc1C[C@H]1CCc2c(C)c3ccccc3n2C1=O
inactive: Potency [4] | Potency [5] | Potency [15] | Potency [16] | Potency [7]
active: Potency [14] 37.6 µM | Potency [13] 47.4 µM | Potency [9] 59.6 µM | Potency [10] 4.37 µM | Potency [11] 1.95 µM

CC(=O)OCC(C)OC(C)=O (stereo not given)
inactive: Potency [1] | Potency [2] | Potency [3] | Potency [4] | Potency [5] | Potency [15] | Potency [16] | Potency [12] | Potency [6] | Potency [13] | Potency [7] | Potency [8] | Potency [9] | Potency [10] | Potency [11]

CCC(C)Nc1ccc(NC(C)CC)cc1 (stereo not given)
active: Potency [14] 55.5 µM | Potency [4] 39.7 µM | Potency [13] 17.6 µM | Potency [8] 27.8 µM | Potency [10] 2.88 µM | Potency [11] 1.82 µM
inactive: Potency [15] | Potency [16] | Potency [6] | Potency [7]

Oc1ccc(Cl)cc1Sc1cc(Cl)ccc1O
inactive: Potency [3] | Potency [4] | Potency [5] | Potency [6] | Potency [7] | Potency [10]
active: Potency [14] 7.68 µM and 9.44 µM | Potency [1] 54.4 µM | Potency [13] 30.6 µM | Potency [8] 38.5 µM | Potency [11] 1.26 µM and 1.55 µM

CCCCCCOC(=O)c1ccc(O)cc1
inactive: Potency [2] | Potency [4] | Potency [5] | Potency [15] | Potency [16] | Potency [12] | Potency [6] | Potency [7] | Potency [8] | Potency [9]
active: Potency [14] 38.6 µM and 21.7 µM | Potency [11] 11.3 µM and 20 µM

COc1ccc(CN2CCN(C(c3ccc(F)cc3)c3ccc(F)cc3)CC2)c(OC)c1OC
inactive: Potency [15] | Potency [16] | Potency [6] | Potency [7] | max activation [17] -8.37% | Potency [19]
active: Potency [1] 16.8 µM | Potency [2] 13.3 µM | Potency [3] 16.9 µM | Potency [4] 23.9 µM | Potency [12] 26.6 µM | Potency [13] 26.6 µM | Potency [8] 26.6 µM | Potency [10] 4.9 µM
